From PubChem BioAssay (NCATS) come the findings set out here.

The nature of assay [1]: Quantitative high throughput screen for delayed death inhibitors of the malarial parasite plastid, 48 hour incubation (AID 488752). Further: on the % scale 0 is the no-effect control and ±100 the full control effect; nearly all actives have a fitted effect of over 65% in size. Put shortly:
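Luciferase-expressing P. falciparum in RBCs, 2% Hct, 0.1% parasitemia final; RPMI 1640 + 0.5% Albumax; 48 h, 37 C, 5% CO2; luminescence readout, signal drop = growth inhibition.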

Assay [2] concerns the target Thioredoxin reductase 1, cytoplasmic (Rattus norvegicus) (UniProt O89049). The assay is described as follows: qHTS Assay for Substrates of Mammalian Selenoprotein Thioredoxin Reductase 1 (TrxR1) (AID 488772).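 Further: series mostly up to about 57 µM; 0% is about no effect; a drop in NADPH fluorescence below the no-compound background marks a TrxR1 substrate.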 Put shortly: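 In this dual-purpose format, potential substrates are identified from the first fluorescence read after selenite addition, not from the 8-minute delta. Rat enzyme is preincubated with NADPH and then with compound at ~22 deg C.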

Assay [3] has the same target. Description: qHTS Assay for Inhibitors of Mammalian Selenoprotein Thioredoxin Reductase 1 (TrxR1) (AID 488773).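 Further: drop in NADPH fluorescence over an 8 min run after selenite addition; series mostly up to about 57 µM; on the % scale 0 is the no-effect control and ±100 the full control effect; nearly all actives have a fitted effect of over 40% in size.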 To be noted: Potency: inhibition. Summed up: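 Inhibition is scored from the loss of NADPH fluorescence between first and last reads of an 8-min kinetic run. Selenite (400 uM) was the substrate, added after 15 min compound preincubation at room temperature.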

For assay [4], the target named is Flap endonuclease 1 (Homo sapiens) (UniProt P39748). The assay is described as follows: qHTS Validation Assay for the Inhibitors of Human Flap endonuclease 1 (FEN1) (AID 488816). Further: potency means the concentration at half of the fitted maximal effect. Summed up:
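qHTS format: compounds and 10 nM FEN1 incubated 15 min at room temperature before adding 50 nM substrate. Cleavage followed by reads at 0 and 15 min; normalized data fitted to a four-parameter Hill curve.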
(In general: Quantitative high-throughput screening tests each substance at several concentrations.)

The target of assay [5] is M-phase phosphoprotein 8 (Homo sapiens) (UniProt Q99549). The assay is described as follows: qHTS Validation Assay for Inhibitors for MPP8 Chromodomain Interactions with Methylated Histone Tails (AID 488949). Further: nearly all actives have a fitted effect of over 55% in size. Further: potency means the concentration at half of the fitted maximal effect. Summed up:
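MPP8 (50 nM) was preincubated with biotinylated H3(1-18)K9me3 peptide (50 nM) in PBS pH 7.4, 0.01% Tween-20 for 30 min at room temperature, then with compounds for 30 min; binding was detected by AlphaScreen.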

Assay [6] deals with Chromobox protein homolog 1 (Homo sapiens) (UniProt P83916). Description: qHTS Validation Assay for Inhibitors of HP1-beta Chromodomain Interactions with Methylated Histone Tails (AID 488953). Further: nearly all actives have a fitted effect of over 50% in size. Further: potency means the concentration at half of the fitted maximal effect. Put shortly:
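AlphaScreen proximity readout: streptavidin donor and Ni-chelate acceptor beads, 10 ug/mL final, 30 min dark, RT. Complex of 50 nM HP1-beta and 50 nM b-H3(1-18)K9me3 formed 30 min, then compound-treated 30 min; PBS pH 7.4/0.01% Tween-20.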

The target of assay [7] is Methanococcus maripaludis chaperonin (MmCpn) (UniProt Q6LX38). Description: High-Throughput Screening for Modulators of Cytosolic Chaperonin Activity: MmCpn Primary Screen (AID 488978).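 Further: 50 nM MmCpn enzyme hydrolysing 30 µM ATP at 37 °C; 0% is about no effect.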 Summed up:
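MmCpn (50 nM final) was preincubated with compound 5 min at RT, then 30 uM ATP (final) was added and the reaction ran 10 min at 37C. ADP produced was detected by Transcreener HTRF (ex 320 nm; em 590/665 nm).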

For assay [8], the target named is D(1A) dopamine receptor (Homo sapiens) (UniProt P21728). Description: HTS Assay for Allosteric Agonists of the Human D1 Dopamine Receptor: Primary Screen for Agonists (AID 488981). Further: 0% is about no effect. Summed up:
(§1)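 Calcium flux in an inducible, force-coupled HEK293 Trex D1 line (overnight at 30 C): agonist mode is the 180 s kinetic read after compound; potentiator mode is the following 180 s read after dopamine at EC20.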

For assay [9] the target is unchanged. The assay is described as follows: HTS Assay for Allosteric Agonists of the Human D1 Dopamine Receptor: Primary Screen for Antagonists (AID 488983).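 Further: calcium flux response to an EC80 dopamine challenge measured with no-wash dye; on the % scale 0 is the no-effect control and ±100 the full control effect; nearly all actives have a fitted effect of over 65% in size.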 Summed up: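 Calcium flux readout, no-wash dye, inducible HEK293 T-REx D1 line (force-coupled). Compound added after 10 s baseline, 180 s kinetic read; then dopamine at EC80, further 180 s read.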
Assay [10] addresses Thyrotropin-releasing hormone receptor (Homo sapiens) (UniProt P34981). Description: qHTS for Small Molecule Agonists and Allosteric Enhancers of Human TRH Receptor: Validation Screen for Agonists (AID 493127;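 active means calcium activation more than 3 SD above the typical response in the agonist read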;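 further: intracellular calcium rise by fluo-8 fluorescence before TRH EC20 addition; 0% is about no effect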). The settings on record: TRH receptor agonist cell assay; at 2 µM; stronger effect = higher value. Put shortly:
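Read-out: intracellular calcium release measured kinetically by FDSS (fluo-8, ex 480/em 530 nm), 1 reading/s after a 10-cycle baseline. TRHR cells, 2000/well, cultured 18 h at 33.5C, dye-loaded at room temp. Compound-evoked positive calcium signal flags agonists.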

Assay [11] can be described thus: Nrf2 qHTS screen for inhibitors: Validation (AID 493153; active means well fitted inhibition curve with a large enough effect in the main read-out, with a control signal flat, not every such curve was filed as active). To be noted: Potency: luciferase luminescence; viability change: measured here: cytotoxicity max response. Summed up:
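Concentration-response test in A549 ARE_Fluc reporter cells (5% FBS OPTI-MEM), compound exposure 18-24 h at 37°C, 5% CO2. Cell viability measured first by CellTiter-Fluor fluorescence; ARE-driven luciferase luminescence then measured as Nrf2 activity.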

Assay [12] in a line: qHTS for Inhibitors of Cell Surface uPA Generation: Validation Assay (AID 493164).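 Further: RAW 264.7 macrophage cells exposed to compound for 18 h; 0% is about no effect.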 Summed up:
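Compounds are titrated over seven points (2.45 nM–38.3 uM final) onto pre-plated RAW 264.7 cells and incubated for 18 h. Retained intracellular ATP, measured with ATP-Lite, indicates blocked lethal factor entry.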

Assay [13] can be described thus: Validation screen for small molecules that induce DNA re-replication in SW480 colon adenocarcinoma cells (AID 504364). Further: 0% is about no effect. Summed up:
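Read-out: total Hoechst intensity of nuclei by fluorescence scanning imager; hits raise the fraction of nuclei with elevated DNA content. Cells received compound for 48 hr at 37 C before a 40 min stain.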

Assay [14] concerns the target phosphoglycerate mutase (Leishmania major) (UniProt Q4Q090). The assay is described as follows: qHTS Validation Assay to Find Inhibitors of Phosphoglycerate Mutase (AID 504548).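 Further: end-point luminescence from Kinase-GloPlus after the PGAM reaction; series mostly up to about 58 µM; on the % scale 0 is the no-effect control and ±100 the full control effect.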 To be noted: Potency: inhibition qHTS. Put shortly:
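L. major PGAM (1.25nM final) was added to substrate buffer and pinned compound, incubated 45 minutes at room temperature, then Kinase-GloPlus added; luminescence read after 10 minutes. Buffer: 100 mM TEA pH 7.6, 5 mM MgCl2, 0.01% Tween-20.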

The target of assay [15] is Ubiquitin carboxyl-terminal hydrolase 1 (Homo sapiens) (UniProt O94782). Description: Inhibitors of USP1/UAF1: Pilot qHTS (AID 504865). Further: nearly all actives have a fitted effect of over 35% in size. Further: potency means the concentration at half of the fitted maximal effect. Put shortly: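 USP1/UAF1 complex (1nM) preincubated with compound 15 min at room temperature, then Ub-Rho substrate (150nM final) added. Fluorescence read kinetically at 480/540 nm, 6 reads every 60 seconds. Buffer: 50mM HEPES pH 7.8, 0.5mM EDTA, 0.1 mg/ml BSA, 1mM TCEP, 0.01% Tween-20.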

The target in assay [16] is Transient receptor potential cation channel subfamily V member 1 (Homo sapiens) (UniProt Q8NER1). The assay is described as follows: HTS Assay for Compounds that Act as Enhancers of the Vanilloid Receptor 1 (AID 488979). Further: 0% is about no effect. Summed up: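 Calcium influx kinetics via Fluo-8 (480/520 nm) in TRPV1-expressing cells, 2000/well cultured overnight at 35.5C. Compound-alone read 3 min (agonist phase), followed by EC20 capsaicin challenge for 2 min (enhancer phase).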

The target in assay [17] is D(1A) dopamine receptor (Homo sapiens) (UniProt P21728). Description: HTS Assay for Allosteric Agonists of the Human D1 Dopamine Receptor: Primary Screen for Potentiators (AID 488982). Further: 0% is about no effect. Summed up: as §1
Assay [18] has as its target ATP-dependent 6-phosphofructokinase (Trypanosoma brucei brucei) (UniProt O15648). The assay is described as follows: qHTS Assay to Find Inhibitors of T. brucei phosphofructokinase: hit validation (AID 492961).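 Further: luminescence reports ADP formed as PFK phosphorylates fructose-6-phosphate with ATP; series mostly up to about 51 µM; on the % scale 0 is the no-effect control and ±100 the full control effect.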 Summed up: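 ADP-Glo luminescence read-out of ADP formed by 1.25 nM PFK from 0.1 mM ATP and 0.5 mM F6P (TEA pH 8.0, 45 min, RT). Compounds titrated; activity normalized to no-enzyme and full-enzyme controls.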

Assay [19] concerns the target Peptidyl-prolyl cis-trans isomerase NIMA-interacting 1 (Homo sapiens) (UniProt Q13526). Description: qHTS Validation Assay to Find Inhibitors of Pin1 (AID 504536; active means well fitted inhibition curve with a large enough effect in the polarisation, with a control signal flat, not every such curve was filed as active; the % refers to the polarisation;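 further: 0% = full Pin1 enzyme wells and -100% = no-enzyme wells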). Summed up: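 Fluorescence polarization competition: compounds (titration) displace HiFluor-488-labeled Pin1-1b peptide from Pin1 (0.3 uM final) in pH 7.5 HEPES buffer with DTT, 10 min at room temperature; %Activity normalized to no-enzyme wells, curves fitted.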

Assay [20] addresses Phosphoglycerate kinase, glycosomal (Trypanosoma brucei brucei) (UniProt P07378). Description: qHTS Validation Assay to Find Inhibitors of Phosphoglycerate Kinase (AID 504547).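 Further: control wells lack PGK and mark full inhibition.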 Put shortly: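 Luminescence end-point (Kinase-Glo Plus, 10 min) after a 60 min room-temperature coupled reaction. GAPDH at 100nM final supplies 1,3-BPG to PGK. Buffer: 100mM TEA pH 7.6, 5mM MgCl2, 0.01% Tween-20. Wells lacking PGK served as controls.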

Inconclusive results are not listed. The source made the active and inactive calls. Unless noted, the call rests on the fitted dose curve; in most records, active means well fitted curve in the direction sought with a large enough effect; inconclusive means small, poorly fitted or top-dose-only effect, or another doubt; inactive means no such curve, though single readings can be large; an effect the other way counts as inactive or inconclusive.

Chain of Chromobox protein homolog 1 (Homo sapiens) (P83916 whole entry, looked up): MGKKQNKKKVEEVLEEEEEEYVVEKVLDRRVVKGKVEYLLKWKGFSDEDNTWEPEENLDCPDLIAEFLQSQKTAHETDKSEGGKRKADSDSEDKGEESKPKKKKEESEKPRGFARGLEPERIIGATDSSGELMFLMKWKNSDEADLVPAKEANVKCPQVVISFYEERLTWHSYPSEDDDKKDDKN
Chain of Transient receptor potential cation channel subfamily V member 1 (Homo sapiens) (Q8NER1 whole entry, looked up): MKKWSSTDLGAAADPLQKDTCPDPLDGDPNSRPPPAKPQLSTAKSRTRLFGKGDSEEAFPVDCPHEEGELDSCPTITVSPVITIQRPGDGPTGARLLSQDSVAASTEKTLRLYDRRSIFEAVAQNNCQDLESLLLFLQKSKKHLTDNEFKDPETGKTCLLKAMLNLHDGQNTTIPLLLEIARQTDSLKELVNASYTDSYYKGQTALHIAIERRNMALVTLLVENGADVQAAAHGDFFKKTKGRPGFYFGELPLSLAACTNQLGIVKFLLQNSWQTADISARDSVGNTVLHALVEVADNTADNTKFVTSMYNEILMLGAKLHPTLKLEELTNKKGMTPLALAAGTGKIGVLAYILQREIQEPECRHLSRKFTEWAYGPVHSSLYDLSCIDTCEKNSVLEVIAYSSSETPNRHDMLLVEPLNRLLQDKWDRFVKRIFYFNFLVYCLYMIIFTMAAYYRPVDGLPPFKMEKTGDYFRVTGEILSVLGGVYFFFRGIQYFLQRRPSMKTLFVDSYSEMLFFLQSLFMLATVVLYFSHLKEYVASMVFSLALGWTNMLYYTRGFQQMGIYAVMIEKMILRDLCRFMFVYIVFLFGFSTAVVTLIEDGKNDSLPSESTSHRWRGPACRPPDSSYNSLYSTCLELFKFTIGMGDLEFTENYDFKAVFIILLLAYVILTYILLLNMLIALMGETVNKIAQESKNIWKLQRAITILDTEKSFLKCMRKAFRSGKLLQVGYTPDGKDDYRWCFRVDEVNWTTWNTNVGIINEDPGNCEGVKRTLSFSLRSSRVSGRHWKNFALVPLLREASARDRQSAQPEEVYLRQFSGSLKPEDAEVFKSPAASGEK
Chain of Ubiquitin carboxyl-terminal hydrolase 1 (Homo sapiens) (O94782 whole entry, looked up): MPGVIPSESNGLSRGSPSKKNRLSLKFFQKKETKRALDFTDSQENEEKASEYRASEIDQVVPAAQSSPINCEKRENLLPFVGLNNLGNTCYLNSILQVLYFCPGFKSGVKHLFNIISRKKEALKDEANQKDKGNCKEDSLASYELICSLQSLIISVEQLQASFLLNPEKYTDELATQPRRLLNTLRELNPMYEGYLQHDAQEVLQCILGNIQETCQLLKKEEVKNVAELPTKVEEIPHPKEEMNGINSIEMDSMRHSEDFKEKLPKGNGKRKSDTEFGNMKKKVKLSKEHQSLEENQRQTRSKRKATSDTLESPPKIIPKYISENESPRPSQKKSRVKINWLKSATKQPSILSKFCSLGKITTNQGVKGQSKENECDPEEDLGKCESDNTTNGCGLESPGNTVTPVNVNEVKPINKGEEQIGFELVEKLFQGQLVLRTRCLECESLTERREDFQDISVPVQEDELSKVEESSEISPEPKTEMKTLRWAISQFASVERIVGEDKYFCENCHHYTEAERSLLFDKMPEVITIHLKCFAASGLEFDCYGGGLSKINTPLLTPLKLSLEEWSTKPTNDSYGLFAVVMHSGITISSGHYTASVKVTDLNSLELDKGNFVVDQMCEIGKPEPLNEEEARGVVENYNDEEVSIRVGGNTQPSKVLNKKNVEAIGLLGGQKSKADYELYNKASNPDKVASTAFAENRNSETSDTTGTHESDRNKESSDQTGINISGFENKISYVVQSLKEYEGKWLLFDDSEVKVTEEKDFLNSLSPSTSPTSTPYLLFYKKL
Chain of Thioredoxin reductase 1, cytoplasmic (Rattus norvegicus) (O89049 whole entry, looked up): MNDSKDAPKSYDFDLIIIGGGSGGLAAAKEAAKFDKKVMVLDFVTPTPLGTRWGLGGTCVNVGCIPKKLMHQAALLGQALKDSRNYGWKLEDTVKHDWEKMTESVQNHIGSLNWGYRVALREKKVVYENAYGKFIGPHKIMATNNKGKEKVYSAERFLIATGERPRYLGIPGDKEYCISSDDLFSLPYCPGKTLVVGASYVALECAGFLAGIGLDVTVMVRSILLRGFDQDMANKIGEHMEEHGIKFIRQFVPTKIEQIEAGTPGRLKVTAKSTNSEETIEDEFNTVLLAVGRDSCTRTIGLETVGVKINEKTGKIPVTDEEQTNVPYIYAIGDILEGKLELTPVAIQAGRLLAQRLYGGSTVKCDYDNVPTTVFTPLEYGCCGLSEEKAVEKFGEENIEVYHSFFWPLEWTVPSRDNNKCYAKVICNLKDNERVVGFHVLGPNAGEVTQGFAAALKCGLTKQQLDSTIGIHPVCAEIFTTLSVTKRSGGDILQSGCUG
Chain of Peptidyl-prolyl cis-trans isomerase NIMA-interacting 1 (Homo sapiens) (Q13526 whole entry, looked up): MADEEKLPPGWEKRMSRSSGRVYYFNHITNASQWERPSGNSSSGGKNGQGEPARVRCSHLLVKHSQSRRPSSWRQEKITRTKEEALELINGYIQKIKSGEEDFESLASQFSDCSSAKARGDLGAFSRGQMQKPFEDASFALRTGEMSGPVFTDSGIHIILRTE
Chain of Flap endonuclease 1 (Homo sapiens) (P39748 whole entry, looked up): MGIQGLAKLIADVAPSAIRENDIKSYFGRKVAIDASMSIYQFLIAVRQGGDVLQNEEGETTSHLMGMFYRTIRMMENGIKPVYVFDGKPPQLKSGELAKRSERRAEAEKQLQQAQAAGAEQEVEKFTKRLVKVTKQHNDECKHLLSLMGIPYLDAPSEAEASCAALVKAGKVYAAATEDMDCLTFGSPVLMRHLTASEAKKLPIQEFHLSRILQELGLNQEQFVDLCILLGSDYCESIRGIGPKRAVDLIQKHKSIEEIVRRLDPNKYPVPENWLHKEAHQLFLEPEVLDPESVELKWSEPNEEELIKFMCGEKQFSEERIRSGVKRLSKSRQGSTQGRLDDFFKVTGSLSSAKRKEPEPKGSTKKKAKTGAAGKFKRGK
Chain of M-phase phosphoprotein 8 (Homo sapiens) (Q99549 whole entry, looked up): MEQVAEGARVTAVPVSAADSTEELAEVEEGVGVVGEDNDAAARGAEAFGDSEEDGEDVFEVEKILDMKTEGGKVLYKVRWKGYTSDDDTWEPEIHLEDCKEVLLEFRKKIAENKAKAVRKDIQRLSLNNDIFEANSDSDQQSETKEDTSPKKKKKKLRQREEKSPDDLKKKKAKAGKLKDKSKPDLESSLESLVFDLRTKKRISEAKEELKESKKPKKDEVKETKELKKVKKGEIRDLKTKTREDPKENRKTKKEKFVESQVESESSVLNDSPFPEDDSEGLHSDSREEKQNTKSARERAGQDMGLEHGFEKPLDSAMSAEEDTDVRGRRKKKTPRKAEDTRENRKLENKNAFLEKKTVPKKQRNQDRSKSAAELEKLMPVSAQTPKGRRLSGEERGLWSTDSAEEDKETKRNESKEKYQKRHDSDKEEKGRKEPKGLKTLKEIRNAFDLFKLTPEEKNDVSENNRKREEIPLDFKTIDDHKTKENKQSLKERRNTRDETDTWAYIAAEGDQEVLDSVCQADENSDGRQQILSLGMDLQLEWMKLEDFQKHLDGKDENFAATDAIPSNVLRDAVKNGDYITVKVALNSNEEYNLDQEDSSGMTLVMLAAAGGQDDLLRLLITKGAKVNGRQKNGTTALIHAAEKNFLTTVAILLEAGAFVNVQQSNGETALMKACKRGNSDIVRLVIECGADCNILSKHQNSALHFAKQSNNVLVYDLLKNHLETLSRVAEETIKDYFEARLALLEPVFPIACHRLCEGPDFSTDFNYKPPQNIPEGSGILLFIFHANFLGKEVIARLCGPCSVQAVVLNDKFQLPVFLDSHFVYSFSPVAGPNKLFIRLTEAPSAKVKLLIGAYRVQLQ
Chain of Methanococcus maripaludis chaperonin (MmCpn) (Q6LX38 1-543): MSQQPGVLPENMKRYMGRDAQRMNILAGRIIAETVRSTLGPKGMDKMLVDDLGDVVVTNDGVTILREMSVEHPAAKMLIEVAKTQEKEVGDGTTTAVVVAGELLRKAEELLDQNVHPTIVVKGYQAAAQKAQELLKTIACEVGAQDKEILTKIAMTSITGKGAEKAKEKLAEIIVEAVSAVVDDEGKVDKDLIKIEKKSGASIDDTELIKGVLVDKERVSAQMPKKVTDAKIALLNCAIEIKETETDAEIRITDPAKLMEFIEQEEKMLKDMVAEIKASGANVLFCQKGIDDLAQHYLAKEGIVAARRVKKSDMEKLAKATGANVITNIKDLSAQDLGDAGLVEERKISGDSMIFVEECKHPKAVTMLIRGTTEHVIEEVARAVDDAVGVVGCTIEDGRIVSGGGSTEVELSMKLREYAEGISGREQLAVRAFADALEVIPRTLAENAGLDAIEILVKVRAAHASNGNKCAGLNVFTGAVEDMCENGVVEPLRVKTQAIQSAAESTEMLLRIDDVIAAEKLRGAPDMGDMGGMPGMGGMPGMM
Chain of phosphoglycerate mutase (Leishmania major) (Q4Q090 1-553): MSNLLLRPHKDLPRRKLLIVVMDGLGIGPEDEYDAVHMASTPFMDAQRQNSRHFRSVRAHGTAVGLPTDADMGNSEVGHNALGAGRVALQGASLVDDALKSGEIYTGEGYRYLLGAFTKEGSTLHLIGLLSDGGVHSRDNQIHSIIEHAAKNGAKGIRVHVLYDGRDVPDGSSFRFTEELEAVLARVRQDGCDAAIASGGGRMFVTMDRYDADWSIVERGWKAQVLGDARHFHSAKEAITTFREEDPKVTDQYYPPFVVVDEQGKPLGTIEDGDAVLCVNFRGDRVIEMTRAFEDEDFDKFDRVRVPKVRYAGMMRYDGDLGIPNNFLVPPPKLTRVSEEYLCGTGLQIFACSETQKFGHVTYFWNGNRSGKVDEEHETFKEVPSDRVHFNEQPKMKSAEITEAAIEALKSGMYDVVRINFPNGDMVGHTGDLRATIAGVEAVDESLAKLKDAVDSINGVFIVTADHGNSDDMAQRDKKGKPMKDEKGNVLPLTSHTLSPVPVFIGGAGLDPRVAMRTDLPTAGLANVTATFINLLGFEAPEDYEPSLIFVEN

On to `O=c1c(O)c(-c2ccc(O)cc2O)oc2cc(O)cc(O)c12`, for which the Potency result in assay [1], in assay [3], in [9], in assay [11], in assay [13] and in assay [14] was “inactive” throughout. Further, the result in [2], in [7], in [8] and in [12] was inactive. Moreover, the Potency in assay [4] is 2.38 µM (active); in [5], 39.8 µM (active); in assay [6], 39.8 µM (active); in [15], 50.1 µM (active). In assay [10], the activation is 0.938% (inactive). Moreover, the viability change in assay [11] was -13.4%.
Regarding `COc1ccc2cc([C@H](C)C(=O)O)ccc2c1`, the Potency entry in assay [1], in assay [3], in [4], in [17], in assay [9] and in assay [11] was “inactive” throughout. The Potency entry in assay [13], in assay [20] and in assay [14] was “inactive” each time. Moreover, the call in assay [2], in [7], in assay [16], in assay [8], in [18] and in assay [12] was inactive. Moreover, the molecule was called inactive in assay [19]. In addition, in assay [6], the Potency was 0.006 µM (active). Also, the viability change in assay [11] was -8.13%.
`COc1ccccc1N1CCN(CCN(C(=O)C2CCCCC2)c2ccccn2)CC1`: the Potency entry in assay [1], in assay [3], in assay [4], in assay [5], in assay [6] and in assay [17] was “inactive” throughout. Moreover, the Potency result in [9], in assay [13], in [20], in [14] and in [15] was “inactive” throughout. Also, the result in [2], in [7], in assay [16], in [8], in assay [12] and in assay [19] was inactive. The activation in assay [10] is -4.06% (inactive).
In the case of `O=C(NCC1CCCCN1)c1cc(OCC(F)(F)F)ccc1OCC(F)(F)F` (stereo not drawn), the Potency entry in assay [1], in [5], in assay [13] and in assay [15] was “inactive” throughout. For the same molecule, the outcome in assay [16] was inactive. Besides, the activation in assay [10] is -4.44% (inactive).
As for `Cc1cc(O)c2c(c1)C(=O)c1cc(O)cc(O)c1C2=O`, the Potency entry in [1], in assay [17], in assay [9], in assay [11], in [13] and in [20] was “inactive” in each case. The call in assay [2], in assay [7], in [16], in assay [8], in [12] and in [19] was inactive. The activation in assay [10] is 10.2% (inactive). For the same molecule, in [11], the viability change is -15.1%.
As for `Cc1nc2n(c(=O)c1CCN1CCC(c3noc4cc(F)ccc34)CC1)CCCC2`, the Potency result in [1], in assay [5], in assay [13] and in assay [15] was “inactive” throughout. In addition, the result in assay [16] was inactive. Further, the activation in [10] was 0.938% (inactive).
Turning to `Nc1nc(OCc2ccccc2)c2[nH]cnc2n1`, the Potency entry in [1], in assay [3], in assay [4], in assay [5], in assay [6] and in [17] was “inactive” each time. The Potency entry in assay [9], in assay [11], in [13], in assay [20], in assay [14] and in assay [15] was “inactive” each time. For the same molecule, the molecule was classed as inactive in assay [2], in [7], in assay [16], in assay [8], in assay [12] and in assay [19]. Also, in assay [10], the activation was -2.94% (inactive). Further, the viability change in [11] stood at 10.1%.
